CHO-K1 Ca PAM: M1 PAM counterscreen hit in parental CHO-K1 cells; ATP EC20, Fluo-8 calcium fluorescence; 0% at ATP EC20, 100% at ATP max; activation, % at 3 µM; hit rate 0.02% among 360,000; AID 602247;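 active = activation above the run cutoff, the mean activation of all test compounds plus 3 SD, cut at about 40% in these data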;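 also: peak over basal fluorescence ratio in a 140 s read after ATP addition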
CHO-K1 Ca ag: nonselective activator or artifact in parental CHO-K1 cells | Fluo-8 calcium fluorescence; scaled to maximal ATP response, vehicle zero | activation, % at 3 µM | hit rate 0.48% among 360,000 | AID 602248; in the data active = activation above about 15%;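 also: untransfected CHO-K1 host cells lacking M1 receptor as counterscreen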
ANO1 block: blocks the mouse calcium-activated chloride channel TMEM16A. HEK293 TMEM16A/YFP iodide influx fluorescence, ionomycin. normalized B-score (activity score, 25-100; higher = stronger inhibition) at 10 µM. hit rate 1.2% among 310,000. AID 588511;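 active = ratio plate-corrected score three or more library SD toward inhibition, starting fluorescence score within five deviations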;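 also: score derived from kinetic fluorescence span divided by baseline fluorescence per well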
NTR1 ag: activates human neurotensin receptor 1; P30989; NTR1-U2OS beta-arrestin-GFP spot imaging, agonist mode; activation, % at 20 µM; hit rate 0.17% among 330,000; AID 493036;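 active = activation at or above 40% of the spot to cytoplasm intensity ratio, with at least 20 cells analyzed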;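 also: 0% = DMSO without peptide and 100% = 100 nM NTR1 peptide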
Target sequence (P30989 whole entry, looked up): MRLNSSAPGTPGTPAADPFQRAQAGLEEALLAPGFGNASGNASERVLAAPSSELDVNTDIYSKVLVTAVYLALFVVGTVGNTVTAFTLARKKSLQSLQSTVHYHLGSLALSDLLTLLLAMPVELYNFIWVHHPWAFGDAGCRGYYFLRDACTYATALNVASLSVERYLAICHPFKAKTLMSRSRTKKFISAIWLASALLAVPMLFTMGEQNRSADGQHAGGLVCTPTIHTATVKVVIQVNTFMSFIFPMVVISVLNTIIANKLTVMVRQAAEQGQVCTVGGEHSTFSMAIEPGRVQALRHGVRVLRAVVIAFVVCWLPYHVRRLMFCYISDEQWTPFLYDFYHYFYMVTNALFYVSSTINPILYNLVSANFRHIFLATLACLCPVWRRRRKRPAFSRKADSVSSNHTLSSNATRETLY
TMEM16A act: activates or potentiates the mouse TMEM16A chloride channel; Q8BHY3; HEK293 TMEM16A/YFP-H148Q/I152L, iodide quench fluorescence; hits give low values; B-score at 10 µM; hit rate 0.3% among 340,000; AID 623877;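 active = fluorescence-ratio B-score plate-corrected deviation score at least 3 library SD below zero, with starting fluorescence score within 5 deviations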;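 also: channel opened by trigger with iodide after compound preincubation; score built on the fluorescence ratio of max minus min over baseline; more negative score means more quench and so TMEM16A activation or potentiation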
CHO-K1 Ca antag: nonselective inhibitor or artifact in parental CHO-K1 cells; AID 602250; ATP-induced calcium, Fluo-8 fluorescence; inhibition, % at 3 µM; hit rate 0.6% among 360,000;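 active = inhibition above a per-plate cutoff, the plate's mean sample inhibition plus 3 SD, cut at about 24% in these data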;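 also: 0% = DMSO plus EC80 ATP and 100% = DMSO alone without ATP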
Active calls of the source: *; i = inactive; . = no result given. A selection: hits, their analogues and other compounds. The true share with any hit is near 2.2%.

SMILES	CHO-K1 Ca PAM	CHO-K1 Ca ag	ANO1 block	NTR1 ag	TMEM16A act	CHO-K1 Ca antag
COc1ccc(OCCN2CCN(C(=O)c3ccc(OC)cc3)CC2)cc1	6	2	100*	2	i	-1
CCCCCCCNC(=O)c1ccc(N2CCC3(CC2)OCCO3)c([N+](=O)[O-])c1	19	5	100*	2	i	-3
O=C(Cc1ccccc1)Nc1nc(-c2cccs2)cs1	-2	-1	i	-2	i	-2
O=C1NC[C@@H](CCCCN2C[C@H](Cc3ccccc3)N(CCc3ccc(O)cc3)C(=O)C2=O)N(CCc2ccccc2)C1=O	7	0	.	.	.	-27
COc1ccc2c(c1)CO[C@]21O[C@H](CCO)C[C@H](O)[C@H]1O	17	0	.	.	.	-1
CC12CN3CC(C)(CN(C1)C3c1ccc3c(c1)OCO3)C2O (stereo unspecified)	-28	5	i	1	i	100*
Cc1ccc(C(=O)Nc2cccc3[nH]c(C(F)(F)F)nc23)cc1	0	17*	i	10	i	-1
CCOC1=C2CN(S(=O)(=O)c3ccc(C)cc3)[C@@H](c3cccs3)C[C@H]2[C@H]2C(=O)N(c3ccccc3)C(=O)[C@H]2C1	-4	0	.	.	.	27*
O=C(NC(=S)N1CCN(c2ccc(F)cc2)CC1)C12CC3CC(CC(C3)C1)C2	4	1	i	2	-5.4*	3
CCN(CC)CCCNc1ccc(-c2nnc(-c3ccc(OCC(C)C)cc3)o2)cn1	1	1	i	7	-5.6*	-8
CCCCc1c(C(=O)O)cc(OC)cc1C(=O)O	8	1	i	-1	i	-12
Cc1ccc(C2=CC(c3ccc(C)cc3)n3ncnc3N2)cc1 (stereo unspecified)	5	-1	i	1	i	-9
O=C(c1ccco1)N1CCN(Cc2nc3ccc([N+](=O)[O-])cc3c(=O)n2-c2ccccc2F)CC1	-7	5	i	-2	i	28*
COC(=O)c1cc2c(ccn2-c2ccc(F)cc2)n1CC(C)C	6	0	100*	9	i	-20
Cc1cccc(CS(=O)(=O)Cc2ccc(C(=O)NCc3cccs3)o2)c1	5	27*	i	0	i	2
O=S(=O)(c1ccc(NCc2ccccc2)cc1)N1CCOCC1	-26	1	i	0	i	25*
N#CN=CN1CC=C(c2ccc(Cl)cc2)CC1	12	1	.	.	.	-9
Fc1ccc2[nH]c3c(N4CCc5ccccc5C4)ncnc3c2c1	-16	14	i	9	.	28*
Cc1ccc(-c2cc(-c3ccccc3)[nH]c(=S)c2C#N)cc1	8	0	i	0	i	0
COc1cccc(N2CCN(C(=O)c3cccc(NC4=NC5CS(=O)(=O)CC5S4)c3)CC2)c1 (stereo unspecified)	-6	5	i	-2	i	24*
CCSc1cc(C)nc2ncnn12	23	1	i	0	-19*	-10
Nc1ccc(N(CCO)CCO)cc1	5	1	i	5	i	100*
Cc1ccc(NC(=O)CSc2nc3cc(C(=O)NCC4CCCO4)ccc3c(=O)n2CC2CCCO2)cc1 (stereo unspecified)	6	1	.	.	.	-11
CN1C(=O)/C(=C\c2ccc(N(C)C)cc2)OC1=S	-18	30*	i	-2	i	27*
COc1ccc(C2CC(=O)C=C(O)C2)cc1 (stereo unspecified)	22	1	i	1	i	-9
SMILES	CHO-K1 Ca PAM	CHO-K1 Ca ag	ANO1 block	NTR1 ag	TMEM16A act	CHO-K1 Ca antag
Cc1ccc(SC/C(O)=C(\C#N)c2nc3ccccc3s2)cc1	-2	1	25*	2	i	4
CCOC(=O)Cc1csc(NC(=O)COc2ccc(N(C)S(=O)(=O)c3cccs3)cc2)n1	-2	7	100*	4	i	9
Cc1cccc(C(=O)NNC(=S)NC(=O)c2cccs2)c1	-12	85*	i	2	i	20
COc1ccc(NC(=O)N(C)C[C@@H]2OCc3cn(nn3)CCCC(=O)N([C@@H](C)CO)C[C@H]2C)cc1	5	0	.	.	.	-6
O=C(Nc1ccccc1N1CCN(c2ccc(F)cc2)CC1)C12CC3CC(CC(C3)C1)C2	10	0	i	0	i	-15
Cc1nn(-c2ccccc2)nc1CNC(=O)CC(C)(C)C	18	1	i	2	i	0
CCOC(=O)C1=C(O)/C(=C\c2ccc(CNC(=O)C(=O)Nc3ccccc3)o2)N=C1C	-9	0	i	-1	i	28*
O=C(c1cc(N2C(=O)C3C4CCC(C4)C3C2=O)ccc1Cl)N1CCN(c2ccccc2)CC1 (stereo unspecified)	10	23*	i	-1	i	-1
O=C(O)CCC1c2cc3c4cc2OC2Oc5cc6c(cc51)C(CCC(=O)O)c1cc5c7cc1OC(O6)c1cc6cc(c1)Oc1cc(cc(C(=O)O)c1)Oc1cc8cc(c1)C(Oc1cc(c(cc1C5CCC(=O)O)C3CCC(=O)O)OC(O4)c1cc(cc(c1)Oc1cc(cc(C(=O)O)c1)O8)Oc1cc(cc(C(=O)O)c1)Oc1cc(cc2c1)Oc1cc(cc(C(=O)O)c1)O6)O7 (stereo unspecified)	.	.	25*	-3	.	.
COc1ccc([C@@H]2CC=C(C(=O)O)[C@H](c3ccccc3F)N2S(=O)(=O)c2ccc(C)cc2)cc1OC	-11	0	i	1	i	-5
S=C(Nc1ccccc1)Nc1ccc(OCc2ccccc2)cc1	-8	0	i	0	i	26*
O=C(COc1ccc2c(-c3ccccc3)cc(=O)oc2c1)NC1CCS(=O)(=O)C1 (stereo unspecified)	8	0	.	-1	i	-15
COC(=O)c1c(C)cccc1C1CN=NC12Cc1ccccc1C2=O (stereo unspecified)	16	0	.	.	-7.4*	-13
CNc1ccc(C(O)(C(F)(F)F)C(F)(F)F)cc1C(O)(C(F)(F)F)C(F)(F)F	-8	0	i	6	i	35*
Cc1ccc(S(=O)(=O)N2C[C@H]3C(=O)C[C@@H](c4ccccc4)N(S(=O)(=O)c4ccc(C)cc4)[C@H]3C[C@H]2c2cccs2)cc1	7	0	.	.	.	1
Cc1ccccc1-n1c(=O)cc(N2CCc3ccccc3C2)[nH]c1=O	13	18*	i	1	i	5
O=C(/C=C/c1ccc(Cl)cc1)NC(=S)NN1CCCCC1c1cccnc1 (stereo unspecified)	.	.	i	3	.	.
Cc1csc2ncc(C(=O)NCc3ccccc3Cl)c(=O)n12	12	0	i	6	i	2
CCn1c(SCC(=O)Nc2nc(-c3ccccc3)cs2)nnc1-c1ccccc1	21	5	i	3	i	-18
COc1ccccc1N(C)c1cc2c(c3c1ccn3C)C1CCC2O1 (stereo unspecified)	8	0	.	.	.	2
COc1ccc(CCn2nnnc2C(C(C)C)N2CCN(c3ncccn3)CC2)cc1OC (stereo unspecified)	-13	1	i	1	i	-2

Bioassay records deposited in PubChem BioAssay by several laboratories.
